Assay results from the supplement of paper PMC12632987.
The full ranking holds about 1,800 sequences; the median of “median log2 fold change of GCK-ALFA target abundance (FLAG IP / Myc IP barcode read proportion)” is about 0.14, and the lowest 2% start at about -0.84. The full list was thinned out, with the lowest values kept by preference.

T1: TRAF2, Q12933
T1 chain: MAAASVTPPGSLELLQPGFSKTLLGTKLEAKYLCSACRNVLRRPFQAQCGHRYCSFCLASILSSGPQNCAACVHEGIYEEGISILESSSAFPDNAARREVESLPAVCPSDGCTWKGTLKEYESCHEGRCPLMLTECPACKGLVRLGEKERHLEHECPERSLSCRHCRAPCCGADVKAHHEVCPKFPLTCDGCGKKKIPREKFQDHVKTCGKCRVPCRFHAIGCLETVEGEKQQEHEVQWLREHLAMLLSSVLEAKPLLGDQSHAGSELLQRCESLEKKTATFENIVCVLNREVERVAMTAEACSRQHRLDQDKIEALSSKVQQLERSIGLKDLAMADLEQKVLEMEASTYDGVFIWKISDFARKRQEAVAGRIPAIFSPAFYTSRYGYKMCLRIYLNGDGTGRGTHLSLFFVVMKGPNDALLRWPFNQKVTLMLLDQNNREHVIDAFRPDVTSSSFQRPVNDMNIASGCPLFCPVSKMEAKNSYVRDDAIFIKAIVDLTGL

B1: traf2_out_20_3_2058 (protein)
chain: SELDEEIEKKTKELEKKLAELAKLLPPEEAAELAKAWAEVKKAAKEGLEEFLIAVSKLRRLLLELSEEARARGDEKTAKLLEEAAEIAQEIAHLIYKKIE
B2: traf2_out_1_158_906 (protein)
chain: STAVNTLYAVATSIADVYAELAKERGLEKAAALLEKLKEDIKELYEKNKNASLEEFAKKVLELIEEKEKESESLPEEDKALVDIAFRQIKSGVEQVVKLA
B3: traf2_out_16_177_1453 (protein)
chain: ELDRLMDRLVILSELRRAALLAVEGRGDEYREHLARARELAEEAGDEEALALADRIEALIAENTPEAKEELKKLAEELQKEAQKLALEAEKLIKERAKEE
B4: traf2_out_11_169_827 (protein)
chain: EEAEKNRKINDKALELEDKAKKEFKEFVLKLAKEDGLDVEEIKKIFEENKNKSLSAQAAAVIEYFKSKGKEEAAKKVLEKYEELKEKINKEVTAFIKELE
B5: traf2_out_11_155_748 (protein)
chain: EERRKLLQEMNDKITELFDKAREEALKIAEEAAKKHPEHAEEIKKKIEETKGFSYRSFILSMIELFEELGLEEEAKKLKELLEKTQKEANKIVQETEKKL
B6: traf2_out_20_3_2118 (protein)
chain: EELEEELEKELEEALKLLKEAAKLADKKTAKKLEKLAKRLKESRKLSPSDRLVVVSEVRREVRRLRLEAEKKGDKKLAKVLDEAAEELNRAANLLMKIIE
B7: traf2_out_13_95_1130 (protein)
chain: SRETAEKIMEIADEMLDKVLEILKELLKKFEKAGVGVEEIKEAIYLAEHQSINEAIKLLEELAKKYPEFKEELNKAIEEIKKLRREAGKKVAEILKEEKE
B8: traf2_out_11_79_936 (protein)
chain: EEKRQELLKKLEEALKLLKELLEKMKAGTISEEERKEMLDEIERLLQRAAQLALELGLSDTLVEISEAKRHVRLAYSGDLEALEKAIKELEEAIKLVEEA
B9: traf2_out_17_162_1640 (protein)
chain: SPVEEFKERVEKELKELEKRVEELEEKSKKIDEYSKEELSDLIVEASEVKRRARELKQEVLAAKDLIPEEERARILKRLEEIIERAQRIAQKFYDKYLSL
B10: traf2_out_13_95_1105 (protein)
chain: SAETAEKIMEVADEMLEKSEKLLEELLKIAKEKGKLVEEVQEALDLARYRSINEAIHKLKELAKKYPEFKEEFEATIKELEELKREAGRKVAEILKEEKE
B11: traf2_out_13_95_1160 (protein)
chain: SKELAKKIMEIADEMLDESEKILEELLKIAKEKGKLEKEVQEALDLARYRSINEAIHKLEELAKKYPEFKEEFEKAIKKLKELKREAGKKVAKLIKEEEE
B12: traf2_out_13_95_1154 (protein)
chain: SKELAEKIMEIADKMLDKSKEILKELLEIAKKKGKLEEEVQEALYLAETRSINEAIHKLKELAKKYPEFKEELEKAIKELEELKREAGKEVAKLIKEEKE
B13: traf2_out_17_162_1603 (protein)
chain: SSLEKKKEELLKKKEELKEELKRLTEKLKNIEKLSKEELSDLLVEASEKKREALEALEKIEELKDELDPEEYEKLSTEFEELAEEFQRIANKFYKELEKK
B14: traf2_out_6_156_2407 (protein)
chain: MVEEIFEEAMKEIKELIKKLSEASEEKKISYISKIAGTFYRALQRLREAGASVEELEEFIKRMMEKIKEWLDEEGLPEDIKNLILSSLKAVGDVALEEAK
B15: traf2_out_17_162_1641 (protein)
chain: SAAEELRKRLLEELERLEKELKELEEKSKKIDEYTKEELSDLIVEASEARRRARELIEEVDRNRSLLDPEEYEELKKRLEEIAERLNRIAQKFYDKYLEL
B16: traf2_out_17_162_1479 (protein)
chain: MSIEEKVERLERELEELEEEARRLREELERLEEKSKEEITDLLVEVSEARRRALELAEEFEELAPEIGEEKARELADRAREIAEELQRIANEIYKELEKK
B17: traf2_out_17_60_1760 (protein)
chain: GPEERKKELAEEARRKIEEARRLVEEVRKKLEAGTLTADEAMDYLVELSEKRRELRRLAEELRAEGPEFEPLIEELERAIEEVERTMNEVGKELERLLAA
B18: traf2_out_6_3_2512 (protein)
chain: EEEEERKRNEEALEEAAEMSLETIKIAAETTLKELEKAVEDPNATETDFLAYKSSLNLLLEIMKKHAEKHPEEKEEAEKFIEEMKKKLEELEKEWKKKRA
B19: traf2_out_20_3_2213 (protein)
chain: DELVAAVREQLAKIRELLEQARPRLAPEDYARLNALLARAEEALETDPSDALVALSELRRALLELAERARAAGDEELAKLLEEAAEAANKAANLVMQLLE

Target: T1, TRAF2, Q12933
Experiment: median log2 fold change of GCK-ALFA target abundance (FLAG IP / Myc IP barcode read proportion) (log2 ratio); each designed protein is fused to an ALFA-tag nanobody in HEK293 cells to bring the named protein to FLAG-tagged glucokinase (GCK); Myc marks an untargeted standard; higher = target protein stabilised (more abundant)
Settings: target protein: 3xFLAG-MCP-GCK-ALFA reporter; HEK293 landing pad (RPLP)
How it was run: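 Binders fused to an ALFA nanobody were recombined as a library into HEK293 landing-pad cells, which were induced with 2 μg mL^−1 doxycycline and then transfected to express a FLAG-tagged target and a Myc-tagged standard. After 48 h, circular RNA barcodes recovered by anti-FLAG and anti-Myc immunoprecipitation of lysates were reverse transcribed, amplified and sequenced. Each binder's target abundance is the median log2 ratio of FLAG to Myc barcode read proportions, from barcodes present at ≥10^−7 in both replicates, binders carrying ≥3 barcodes per replicate, a 10^−6 pseudocount and pooled replicates.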

**Q.** Which “median log2 fold change” value does the source give for B1 here?
**A.** The value was 0.144.

**Q.** With B2 as the binder, how does the “median log2 fold change” value read?
**A.** The value was 0.0998.

**Q.** For B3, which “median log2 fold change” value is on record?
**A.** Its value is -0.267.

**Q.** Which “median log2 fold change” value does the source give for B4 here?
**A.** The value was -0.542.

**Q.** How did the “median log2 fold change” value turn out when B5 was run?
**A.** The value was 0.302.

**Q.** How did the “median log2 fold change” value turn out when B6 was run?
**A.** The value was 0.107.

**Q.** How did the “median log2 fold change” value turn out when B7 was run?
**A.** Its value is -0.433.

**Q.** For B8, which “median log2 fold change” value is on record?
**A.** Its value is 0.397.

**Q.** B9 was tested. Which “median log2 fold change” value did it give?
**A.** Its value is 0.0147.

**Q.** How did the “median log2 fold change” value turn out when B10 was run?
**A.** Its value is -0.477.

**Q.** B11 was tested. Which “median log2 fold change” value did it give?
**A.** The value was -1.21.

**Q.** Which “median log2 fold change” value does the source give for B12 here?
**A.** The value was -0.148.

**Q.** For B13, which “median log2 fold change” value is on record?
**A.** The value was 0.253.

**Q.** Which “median log2 fold change” value does the source give for B14 here?
**A.** Its value is 0.175.

**Q.** How did the “median log2 fold change” value turn out when B15 was run?
**A.** Its value is 0.177.

**Q.** For B16, which “median log2 fold change” value is on record?
**A.** Its value is 0.0731.

**Q.** B17 was tested. Which “median log2 fold change” value did it give?
**A.** The value was 0.112.

**Q.** B18 was tested. Which “median log2 fold change” value did it give?
**A.** Its value is 0.417.

**Q.** B19 was tested. Which “median log2 fold change” value did it give?
**A.** Its value is 0.129.
